Compound activity as filed in PubChem.
Tau fluor cs = counter-screen for tau fibril formation inhibitors. tau K18 P301L Alexa594 fluorescence, heparin fibrillization. Potency, µM (doses to about 57.7 µM), for the others: top-dose activity change, negative = decrease. 0.93% of 280,000 active. AID 1463; also: potency is read from the fitted curve at half-maximal effect; nearly all actives have a fitted effect of over 55% in size
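Human K18 P301L tau (15 uM unlabeled plus 0.24 uM Alexa 594-labeled, final) in 100 mM sodium acetate pH 7 was mixed with compound and 20 uM heparin and incubated 6 hr at 37 C.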
FBPA coupling cs = coupling enzyme interference in Giardia aldolase counter-screen; coupling enzyme system counterscreen, AmpLite Red fluorescence; activity change, negative = inhibition, % at 58.2 µM, hits read low; 0.67% of 290,000 active; in the data active = activity change below about -30%
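Coupling enzymes only (glyceraldehyde-3-phosphate) + compound, at 57.5 uM final, 10 min RT; add substrate/coupling/AmpLite Red mix, 20 min RT; fluorescence ex 525/em 598 nm. Actives flag coupling-system interference.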
Tau ThT inhib = blocks human tau fibril formation measured by thioflavin T; Potency, µM (doses to about 57.4 µM), for inactives: at the highest dose activity, negative = inhibition, usual class: inhibitors; AID 1460; 2.1% of 270,000 active; recombinant tau K18 P301L, heparin-induced fibrillization, ThT fluorescence; P10636; also: potency is read from the fitted curve at half-maximal effect; nearly all actives have a fitted effect of over 55% in size
Target sequence (P10636 561-689 P618L limits assumed): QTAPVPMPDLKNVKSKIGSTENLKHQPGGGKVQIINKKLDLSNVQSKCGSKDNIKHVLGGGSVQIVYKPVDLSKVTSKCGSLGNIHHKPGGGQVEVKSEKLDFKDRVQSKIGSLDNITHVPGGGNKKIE
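Using a mix of unlabeled (15 uM) and Alexa 594-labeled (0.24 uM) tau K18 P301L, heparin-triggered fibrillization over 6 hr at 37 C was scored by ThT fluorescence.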
Sfp PPTase inh = blocks B. subtilis Sfp PPTase activity; 3.5% of 310,000 active; Q9F4F7; Potency, µM, for the others: largest response in the series, negative = inhibition, hits mostly inhibitors; Biochemical Sfp PPTase activity, qHTS; AID 1490;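 also: the enzyme is Sfp with the accession as filed and its product quenches rhodamine fluorescence; potency is read from the fitted curve at half-maximal effect; 0% = enzyme reaction without inhibitor and -100% = no enzyme wells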
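Fluorescence-quenching assay: 15 nM Sfp-PPTase preincubated 15 min at room temperature with compound, then 5 uM rhodamine-CoA and 12.5 uM BHQ-2-labelled YbbR peptide added. Fluorescence (ex 525/em 598 nm) read at start and after 30 min; difference gives rate.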
Tau fibril FP = blocks human tau fibril formation measured by polarization | P10636 | K18 P301L tau heparin fibrillization, Alexa594 FP, 6 h | Potency, µM (doses to about 57.7 µM), without a hit: at the highest dose activity, negative = inhibition, hits mostly inhibitors | 0.39% of 280,000 active | AID 1468; also: potency is read from the fitted curve at half-maximal effect; nearly all actives have a fitted effect of over 55% in size
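Heparin (20 uM) drove fibril formation of recombinant tau K18 P301L, 15 uM unlabeled with 0.24 uM Alexa 594 label, for 6 hr at 37 C in 100 mM sodium acetate pH 7. Fluorescence polarization (555/632 nm) read 1 hr after 30 uM ThT.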
Starred values were filed as active, the others as inactive; [ ] = remark or other dose. Shown are actives, neighbours in structure and some others; about 5.2% of the full set was active somewhere. Unless noted, calls follow the shape of the dose curve; as a rule, active = well fitted curve in the direction sought with a large enough effect; inconclusive = small, poorly fitted or top-dose-only effect, or another doubt; inactive = no such curve, though single readings can be large; an effect the other way counts as inactive or inconclusive. Unless noted, % is scaled to controls: 0 for no effect and ±100 for the full control effect.

For COC(=O)c1c(C)nc2ccccc2c1C(=O)O the results were Tau fluor cs -7.3%, FBPA coupling cs -3.8, Tau ThT inhib -9.5%, Sfp PPTase inh 8.2% and Tau fibril FP 4.1%.
`CO/N=C(/C(=O)N[C@@H]1C(=O)N2C(C(=O)O)=CCS[C@H]12)c1csc(N)n1` gave Sfp PPTase inh 50.1µM*.
For CN1C(=O)c2oc3ccc(Br)cc3c(=O)c2C1c1ccncc1 (stereo not given) the results were Tau fluor cs 9.1%, FBPA coupling cs 1.2, Tau ThT inhib -14.1%, Sfp PPTase inh 39.8µM* and Tau fibril FP 3.4%.
`C=CCn1c(Cc2nc3ccc(Cl)cc3[nH]2)n[nH]c1=S` gave Tau fluor cs -13.3%, FBPA coupling cs -7.6, Tau ThT inhib inconclusive, Sfp PPTase inh 50.1µM* and Tau fibril FP 5.8%.
`CN(C)c1ncnc2ccc(-c3ccccc3C(F)(F)F)cc12` gave FBPA coupling cs -8.9 and Sfp PPTase inh -8.7%.
OC[C@@H]1[C@@H](c2ccc(Cl)cc2)C(c2cccc(Cl)c2)=NN1c1ccccc1 was read as Tau fluor cs 11.2µM*[quencher], FBPA coupling cs -0.9, Tau ThT inhib inconclusive, Sfp PPTase inh 37.9% and Tau fibril FP inconclusive.
Screening CC(C)(C)c1nnc(NC(=O)c2ccc3c(c2)OCO3)s1 returned FBPA coupling cs -7.3 and Sfp PPTase inh 22.4µM*.
CCCN1C(=O)/C(=C/c2c(N3CCNC(=O)C3CC(=O)OC)nc3c(C)cccn3c2=O)SC1=S (stereo not given) was read as Tau fluor cs -19.6%, FBPA coupling cs -4.5, Tau ThT inhib 5.62µM*, Sfp PPTase inh -22.1% and Tau fibril FP -1.6%.
`O=C(O)/C=C\C(=O)Nc1ccc(N2CCN(c3cccc(Cl)c3)CC2)cc1` gave Tau fluor cs -18.3%, FBPA coupling cs -10.1, Tau ThT inhib inconclusive, Sfp PPTase inh -21.8% and Tau fibril FP -1.1%.
For Cc1ccc(C)c(-n2c3nc(=O)[nH]c(=O)c-3cc3cc([N+](=O)[O-])ccc32)c1 the results were Tau fluor cs -4.4%, FBPA coupling cs -47.4*, Tau ThT inhib 0.6%, Sfp PPTase inh 50.1µM* and Tau fibril FP 7.3%.
For COc1cc(-c2nc(SCC(=O)Nc3ccc4c(c3)OCO4)c(-c3ccccc3)[nH]2)cc(OC)c1OC the results were Tau fluor cs 5.62µM*[quencher], Tau ThT inhib inconclusive and Tau fibril FP 2.0%.
`O=C1N=C(c2ccccc2)S/C1=C\c1cccs1` gave Tau fluor cs inconclusive, FBPA coupling cs 1.0, Tau ThT inhib 7.94µM*, Sfp PPTase inh 35.5µM* and Tau fibril FP inconclusive.
For Cc1ccc(NS(=O)(=O)c2ccc3[nH]c4c(c3c2)CCCC4)cc1N(C)C the results were Tau fluor cs 22.4µM*[quencher], Tau ThT inhib -6.7% and Tau fibril FP 13.1%.
`COc1ccc(NC(=O)C(=O)NCC(c2ccc3c(c2)OCO3)N2CCN(C)CC2)cc1` (stereo not given) gave Tau fluor cs 0.3%, Tau ThT inhib -0.1% and Tau fibril FP 2.8%.
`OC[C@@H]1[C@@H](c2ccc(F)cc2)C(c2cccc(Cl)c2)=NN1c1ccccc1` gave Tau fluor cs 39.8µM*[quencher], FBPA coupling cs -3.2, Tau ThT inhib inconclusive, Sfp PPTase inh 41.5% and Tau fibril FP 4.0%[81.3 µM].
`Cc1cccc(N2CCN(C(=O)c3ccc4c(Cl)c5c(nc4c3)CCCC5)CC2)c1C` gave Tau fluor cs -14.6%, Tau ThT inhib inconclusive and Tau fibril FP -4.8%.
Screening COc1ccccc1-c1ccc(=O)n(CC(=O)NC2CCc3ccccc32)n1 (stereo not given) returned Tau fluor cs -1.8%, FBPA coupling cs -0.2, Tau ThT inhib -17.4%, Sfp PPTase inh 35.5µM* and Tau fibril FP -4.9%[2.34 µM].
Screening O=C(O)c1cc(/C=C/c2ccc(N3CCOCC3)cc2)nc2ccccc12 returned Tau fluor cs -19.2%, FBPA coupling cs 2.3, Tau ThT inhib inconclusive, Sfp PPTase inh 10.4% and Tau fibril FP 10.9%.
S=c1nc[nH]c2c1ncn2C1CCCO1 (stereo not given) was read as Tau fluor cs -5.3%, FBPA coupling cs -4.6, Tau ThT inhib -2.1%, Sfp PPTase inh 3.98µM* and Tau fibril FP -2.6%.
Screening CC1CC(C)(C)CC2(C1)NC(=S)N(c1ccccc1)N2 (stereo not given) returned Tau fluor cs -16.0%, FBPA coupling cs 2.5, Tau ThT inhib -20.3%, Sfp PPTase inh inconclusive and Tau fibril FP -1.6%.
CCCC(C)c1nnc(NC(=O)C2CCCO2)s1 (stereo not given) was read as Tau fluor cs 15.2%, FBPA coupling cs -0.4, Tau ThT inhib inconclusive, Sfp PPTase inh 12.6µM* and Tau fibril FP 4.3%.
Screening COc1ccc(CCNC(=O)Cc2c(C)c3cc4c(C)coc4cc3oc2=O)cc1OC returned Tau fluor cs -4.1%, Tau ThT inhib 0.1% and Tau fibril FP 3.3%.
Screening Cc1ccc(-c2csc(N3CCN(c4cc5c(cc4Cl)nc(-c4ccncc4)n5CCN4CCCCC4)CC3)n2)cc1 returned FBPA coupling cs -0.6 and Sfp PPTase inh 56.2µM*.
Screening CC1(C)Cc2nc3sc4c(SCC(=O)NCc5ccco5)ncnc4c3cc2CO1 returned Tau fluor cs -11.2%, FBPA coupling cs 5.3, Tau ThT inhib inconclusive, Sfp PPTase inh inconclusive and Tau fibril FP inconclusive.
Screening C/C=C/C=C/C(=O)[C@@H]1[C@@H]([C@]2(C)OC(=O)C(C)=C2O)[C@H]2/C(=C(O)/C=C/C=C/C)C(=O)[C@]1(C)C(=O)C2(C)O (stereo not given in full) returned Tau fluor cs -3.5%, FBPA coupling cs -3.5, Tau ThT inhib 14.1µM*, Sfp PPTase inh 50.1µM* and Tau fibril FP inconclusive.
N#C/C(=N\Nc1cccc(C(F)(F)F)c1)C(=O)c1csc(-c2cccnc2)n1 was read as Tau fluor cs -15.2%, FBPA coupling cs 12.4, Tau ThT inhib 4.47µM*, Sfp PPTase inh -0.1% and Tau fibril FP 9.8%.
CCOC(=O)C1=C(C)Nc2nc(SCC)nn2C1c1ccc(OC)cc1 (stereo not given) was read as Tau fluor cs -8.7%, FBPA coupling cs -2.4, Tau ThT inhib 1.9%, Sfp PPTase inh -4.0% and Tau fibril FP -5.3%.
O=C(Nc1cccc(C(=O)OCc2cc(=O)n3c4c(sc3n2)CCCC4)c1)c1cccc(F)c1 was read as Tau fluor cs -26.8%, Tau ThT inhib inconclusive and Tau fibril FP inconclusive.
Screening CCc1cccc(CC)c1NC(=O)C(CC)n1nc(C)n2c(cc3cc(C)ccc32)c1=O (stereo not given) returned Tau fluor cs 3.8%, Tau ThT inhib -13.1% and Tau fibril FP 5.7%.
Screening COc1cc(NC(=O)N2CCC(CN3CCCCCC3)CC2)cc(OC)c1OC returned Tau fluor cs -8.2%, Tau ThT inhib -11.3% and Tau fibril FP 0.0%.
`Cc1[nH]n(-c2cccc3ccccc23)c(=O)c1/C=N/c1sc2c(c1C#N)CCC2` gave Tau fluor cs -24.3%, FBPA coupling cs 9.4, Tau ThT inhib inconclusive, Sfp PPTase inh 79.4µM* and Tau fibril FP -7.1%.
